697 NFkB inh – inhibitors of the PMA/ionomycin-induced NF-kB reporter in 697 B cells | 697 B-cell NF-kB luciferase reporter, 16 h | inhibition, % at 4 µM | 330,000 compounds, 0.33% hits | AID 435022; in the data active = inhibition above about 35%
aSyn UTR inh – 5' untranslated region of α-synuclein, MLPCN primary screen. AID 1813. inhibition, % (tested at 7.5 µM). 300,000 compounds, 0.82% hits. alpha-synuclein 5'UTR reporter, inhibitor activity; in the data active = inhibition above about 60%; inconclusive = no clear call, values can overlap the other calls;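 also: H4 neuroglioblastoma cells stably carrying SNCA 5'UTR luciferase fusion; 0% = DMSO wells and 100% = positive control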
Jurkat NFkB inh – lowers PMA/ionomycin-induced NF-kB signal in Jurkat cells | 330,000 compounds, 0.53% hits | inhibition, % at 4 µM | PMA/ionomycin-induced NF-kB luciferase reporter, luminescence; in the data active = inhibition above about 50%
Mdm2-MdmX inh – inhibitors of human Mdm2/MdmX interaction; O15151+Q00987; SaOS-2 split-luciferase Mdm2/MdmX complementation, luminescence; inhibition, % at 8 µM; 330,000 compounds, 3% hits; AID 485346;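 active = inhibition of at least 50% at 8 µM in the primary screen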
Target sequence (O15151 whole entry, looked up): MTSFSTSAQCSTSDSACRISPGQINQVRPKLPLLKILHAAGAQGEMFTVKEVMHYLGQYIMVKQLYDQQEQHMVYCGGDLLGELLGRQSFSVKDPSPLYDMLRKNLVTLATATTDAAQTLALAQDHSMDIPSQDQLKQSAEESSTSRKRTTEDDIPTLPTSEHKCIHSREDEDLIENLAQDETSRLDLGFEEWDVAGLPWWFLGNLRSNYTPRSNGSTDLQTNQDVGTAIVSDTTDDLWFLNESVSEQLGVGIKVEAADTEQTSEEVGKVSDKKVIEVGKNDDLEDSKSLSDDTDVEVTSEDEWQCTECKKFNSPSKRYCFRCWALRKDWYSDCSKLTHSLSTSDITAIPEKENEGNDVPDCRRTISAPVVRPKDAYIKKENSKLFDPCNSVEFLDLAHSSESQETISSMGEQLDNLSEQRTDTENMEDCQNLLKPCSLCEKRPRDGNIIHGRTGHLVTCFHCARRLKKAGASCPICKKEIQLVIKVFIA
Target sequence (Q00987 whole entry, looked up): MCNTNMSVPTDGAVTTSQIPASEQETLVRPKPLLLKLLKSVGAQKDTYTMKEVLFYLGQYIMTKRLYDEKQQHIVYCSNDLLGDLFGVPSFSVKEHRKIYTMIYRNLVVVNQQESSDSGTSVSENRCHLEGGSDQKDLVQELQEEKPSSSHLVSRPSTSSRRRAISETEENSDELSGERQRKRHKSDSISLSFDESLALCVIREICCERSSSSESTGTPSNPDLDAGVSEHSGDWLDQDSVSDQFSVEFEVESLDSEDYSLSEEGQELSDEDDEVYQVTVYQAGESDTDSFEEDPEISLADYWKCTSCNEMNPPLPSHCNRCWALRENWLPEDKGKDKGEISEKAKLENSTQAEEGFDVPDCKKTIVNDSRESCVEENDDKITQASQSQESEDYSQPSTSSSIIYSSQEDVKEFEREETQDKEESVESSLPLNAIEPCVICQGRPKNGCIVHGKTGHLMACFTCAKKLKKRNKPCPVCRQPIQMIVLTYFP
Gli-Sufu antag – blocks Gli-Sufu signaling in a luciferase reporter; Sufu-KO-LIGHT fibroblasts, Gli luciferase reporter luminescence; inhibition, % at 5 µM; 340,000 compounds, 0.74% hits; AID 588413;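 active = inhibition above about 55%, limit read from the data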;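 also: 0% = DMSO-treated cells and 100% = wells with medium but no cells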
CSC inhib – cancer stem cell inhibition; cancer stem cell-like cells viability, luminescence; inhibition, % at 7.5 µM; 300,000 compounds, 1.1% hits; in the data active = inhibition above about 75%; inconclusive = no clear call, values can overlap the other calls; tested in HMLE shEcad cells
* hit, by the source's call; ? = inconclusive; nt = no result given. This is a sample that favours compounds with a hit; in the whole collection about 4.5% have one here.

SMILES	697 NFkB inh	aSyn UTR inh	Jurkat NFkB inh	Mdm2-MdmX inh	Gli-Sufu antag	CSC inhib
COc1ccc2c(c1)NP(=S)(Oc1ccccc1)N2 (centres undefined)	-5.4	-51.4	2.6	-12.7	-8.4	-15.4
O=c1[nH]c(CN2CC=C(c3ccccc3)CC2)nc2scc(-c3ccccc3)c12	-4.7	2.1	1.6	8.0	3.8	80.9*
Cc1ccc(Cn2cc(C=O)c3ccccc32)cc1	-2.8	47.7	10.9	23.4	-0.1	25.5
CCc1ccc(N2C(=O)NC(=O)/C(=C\C=C\c3ccco3)C2=O)cc1	4.2	-11.4	6.2	49.9	6.8	115.9*
COC(=O)C1=C(c2c(C)noc2C)C[C@@H]2CC[C@H]1N2C(=O)NCc1ccc(C(F)(F)F)cc1	11.5	nt	9.4	7.9	-7.5	12.4
C=C(C)CC1(CC)C(=O)NC(=S)NC1=O	nt	nt	nt	nt	2.8	nt
N=C(N)c1c(O)n(C2CCCCC2)c(=O)n(C2CCCCC2)c1=O	-12.7	nt	4.7	39.3	8.7	101.7*
COc1cc(OC)c(C=O)c(OC(=O)N(C)C)c1	2.9	16.6	3.7	16.3	2.1	1.2
O=C1NC(=O)C2(CCCC2)C(=O)N1	nt	nt	nt	nt	4.4	nt
CCOP(=O)(OCC)C(NC(C)=O)C(Cl)(Cl)Cl (centres undefined)	9.0	-1.6	1.2	29.5	10.3	-7.1
Cc1ccc(-c2cc(-c3ccc(C)cc3)[n+](-c3ccc(C(=O)[O-])cc3)c(-c3ccc(C)cc3)c2)cc1	-3.3	83.3*	17.4	36.1	8.3	17.0
O=C(NC1CONC1=O)OCC(Cl)(Cl)Cl (centres undefined)	3.4	4.3	6.4	13.5	-21.2	76.9*
C[C@@]1(CO)[C@H](O)CC[C@@]2(C)[C@H]1CC[C@H]1C[C@@H]3C[C@@]12CC[C@]3(O)CO	nt	73.3*	nt	nt	nt	?
CCC(=Nc1cc(OC)ccc1OC)c1c(O)[nH]c(=O)[nH]c1=O	-23.5	71.3*	-19.6	-7.3	-4.7	-6.5
COCCN1Cc2cc(=O)n3c([nH]c4ccccc43)c2C1=N	-12.0	-59.0	-11.4	0.1	nt	-2.8
CC(=O)OCC12CC(OC(=O)CC(C)C)C(C)=CC1OC1C(O)C(OC(C)=O)C2(C)C12CO2 (centres undefined)	nt	nt	nt	nt	89.5*	nt
NC(Cc1ccc(O)cc1)C(=O)NN=Cc1ccc(N(CCCl)CCCl)cc1 (centres undefined)	nt	nt	nt	nt	21.9	nt
CCCCCCn1c(=O)c(C(=O)Nc2ncccc2O)c(O)c2ccccc21	30.5	91.9*	15.8	44.6	33.1	32.6
CC(C)c1ccc(N2C(=O)NC(=O)/C(=C/C=C/c3ccco3)C2=O)cc1	nt	-129.5	nt	nt	-3.0	98.0*
CCC(C)n1c(O)c(/C=N/Nc2ccccc2)c(=O)[nH]c1=S (centres undefined)	-2.6	-1.9	-7.1	7.3	-0.9	82.5*
C[C@H]1CCC/C=C/[C@@H]2C[C@H](O)C[C@H]2[C@@H](O)/C=C/C(=O)O1	nt	nt	nt	nt	85.5*	nt
CC/C(=N\N1CCCCCC1)c1c(O)n(-c2ccccc2C)c(=O)[nH]c1=O	-18.6	38.3	5.4	16.7	15.7	12.5
COc1ccc(-c2ccc3n2Cc2cnnn2-c2ccccc2-3)cc1	nt	nt	nt	nt	-33.0	nt
CN1CCC(N(C)c2nc(-c3ccc([N+](=O)[O-])cc3)nc3ccccc23)CC1	nt	75.1*	nt	nt	-11.9	nt
C[C@H]1O[C@@H](OC2CC[C@]3(C=O)[C@H]4CC[C@]5(C)[C@@H](C6=CC(=O)OC6)CC[C@]5(O)[C@@H]4CC[C@]3(O)C2)CC2OC(C)(C)OC21 (some centres undefined)	nt	95.7*	nt	nt	12.7	100.8*
SMILES	697 NFkB inh	aSyn UTR inh	Jurkat NFkB inh	Mdm2-MdmX inh	Gli-Sufu antag	CSC inhib
O=c1[nH]c(=O)n(CCC2=CCCCC2)c(O)c1/C=N/Nc1ccccc1	12.2	-13.8	8.8	9.1	8.4	97.4*
O=c1c2ccccc2nc(/C=C/c2ccc(F)cc2)n1-c1ccccn1	1.6	0.2	8.8	40.1	1.1	-5.2
CCN(CC)C(=O)c1ccc(NC(=O)Nc2ccccc2F)cc1	-76.4	?	-108.8	-74.2	-31.9	81.0*
Cc1ccc(-n2c(-c3cccs3)nc3ccccc3c2=O)cc1	-14.1	8.2	-38.2	-17.3	-9.3	78.5*
Nc1ccc(CCN2CCCC2)cc1	0.0	-0.7	-4.0	-6.0	5.2	-8.2
C[C@H]1[C@H](OC(=O)CCC(=O)NCc2ccc(C(=O)O)cc2)O[C@@H]2O[C@@]3(C)CC[C@H]4[C@H](C)CC[C@@H]1C24OO3	14.8	-0.3	9.0	26.7	88.5*	24.9
CC1=C2[C@@H]3OC(=O)[C@H](C)C3CC[C@@]2(C)C=CC1=O (some centres undefined)	-6.5	3.7	-5.5	15.8	5.5	-8.5
CCn1c(=O)n(CC)c2cc([N+](=O)[O-])c(N3CCNCC3)cc21	0.2	3.8	-6.1	26.4	13.0	5.0
COc1cc2c(cc1O)C[C@H]1c3c(cc(O)c(OC)c3-2)CCN1C	4.9	nt	9.1	11.6	-2.9	-10.0
Cc1c(Br)c(=O)oc2cc(OCC(=O)N3C[C@H]4C[C@@H](C3)c3cccc(=O)n3C4)ccc12	13.4	9.8	9.8	17.1	-0.9	-10.6
O=C1NC2C(O)C(O)C(O)C(O)C2c2cc3c(c(O)c21)OCO3 (centres undefined)	nt	nt	nt	nt	71.9*	nt
O=Cc1cn(Cc2ccc([N+](=O)[O-])cc2)c2ccccc12	22.6	72.5*	7.0	-16.2	-1.6	46.5
Clc1ccc(C(Cn2ccnc2)OCc2csc3c(Cl)cccc23)c(Cl)c1 (centres undefined)	-10.6	nt	37.6	32.0	34.5	106.9*
COC1CCC(OC2CC(C3(C)CCC4(CC(O)C(C)C(C(C)/C=C(\C)C(=O)C(C)CC(C)C(=O)O)O4)O3)OC3(OC(C4OC(O)(CO)C(C)CC4C)CC3C)C2C)OC1C (centres undefined)	nt	nt	nt	nt	77.0*	nt
CCC(=NCCO)c1c(O)n(-c2ccccc2)c(=O)[nH]c1=O	9.3	-1.7	19.4	7.7	0.6	-9.0
CC(C)(C)C1(CCO)C(=O)NC(=S)NC1=O	nt	nt	nt	nt	-2.7	nt
CC(=O)OC12COC1CC(O)C1(C)C(=O)C(O)C3=C(C)C(O)CC(O)(C(OC(=O)c4ccccc4)C21)C3(C)C (centres undefined)	nt	nt	nt	nt	1.6	nt
Cc1cc(C)cc(N2C(=O)NC(=O)/C(=C\C=C\c3ccco3)C2=O)c1	nt	-116.3	nt	nt	6.3	17.2
CCCCn1c(O)c(C(=O)/C=C/c2c[nH]c3ccccc23)c(=O)[nH]c1=O	-5.1	-6.7	-5.1	12.3	-2.4	-2.0
CNC(=O)Oc1ccc2c(c1)C(=O)c1ccccc1CO2	-2.7	-54.3	-2.8	-4.5	-7.7	3.2
CC/C(=N\Nc1ccccc1)c1c(O)n(-c2ccc(OC)cc2)c(=O)[nH]c1=O	-22.7	nt	2.7	-6.9	2.7	75.8*
CC1CC(C)CC(C)C(O)C(C#N)=CC=CCC(C2CCCC2C(=O)O)OC(=O)CC(O)C(C)C1 (centres undefined)	nt	nt	nt	nt	87.2*	nt
